Growth data for twelve compounds are collected here from PubChem BioAssay (NCI).

Compounds without any hit were thinned out: in the full panel of roughly 83,000, 20% have a hit.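 The test compound was applied at a single concentration to cells in 96-well plates for 48 hours, and percent growth was recorded.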 A number with no mark means an inactive call. The source made the active and inactive calls. The calls were made as follows: active = growth percent below 10; inactive = the rest.

Among the test systems are SK-MEL-2 melanoma; EKVX NSCLC; SN12C renal; UO-31 renal; TK-10 renal; ACHN renal; CAKI-1 renal; A498 renal; CCRF-CEM leukemia; MOLT-4 leukemia.
What all share (test): NCI-60 one-dose screen, 48 h (100 = growth as untreated, 0 = no growth, -100 = all killed)
Conditions in all cases: 10 µM unless noted

Take `COCCCNc1nc(NC(=O)c2cc(OC)cc(OC)c2)cc(-c2cccnc2)n1`: the growth in the experiment on SK-MEL-2 melanoma was 78.8%; in the experiment on EKVX NSCLC, 105%; in the experiment with SN12C renal, 95.3%; in the experiment on UO-31 renal, 56.7%; in the experiment on TK-10 renal, 86.7%; in the experiment with ACHN renal, 98.2%. The growth in the experiment on CAKI-1 renal was 99.4%; in the experiment on A498 renal, 67.7%; in the experiment on CCRF-CEM leukemia, 91.7%; in the experiment on MOLT-4 leukemia, 83.5%.
As for `COc1cc(Cl)cc(-c2nn(C(=O)NS(=O)(=O)c3ccccc3)cc2-c2ccncc2)c1`, the growth is 98.7% with SK-MEL-2 melanoma; 61.2% in the experiment with EKVX NSCLC; 94.5% with SN12C renal; 70.6% in the experiment on UO-31 renal; 97.2% with TK-10 renal; 80% in the experiment with ACHN renal. Also, the growth with CAKI-1 renal is 80.9%; in the experiment with A498 renal, 82.9%; in the experiment with CCRF-CEM leukemia, 94.6%; in the experiment with MOLT-4 leukemia, 82.8%.
As to `CCOC(=O)CC(c1ccccc1)C(C#N)c1ccccc1` (stereo not given), the growth in the experiment on SK-MEL-2 melanoma was 106%; with EKVX NSCLC it was 87.5%; in the experiment with SN12C renal, 109%; in the experiment on UO-31 renal, 84%; with TK-10 renal it was 101%; in the experiment on ACHN renal, 103%. In addition, the growth with CAKI-1 renal is 87.1%; in the experiment with A498 renal it was 91.3%; in the experiment with CCRF-CEM leukemia, 98.9%; in the experiment on MOLT-4 leukemia, 88.8%.
Take `CCOC(=O)c1nn(C2CCCCO2)c2ccc(NC(=O)Cn3nnc4ccccc43)cc12` (stereo not given): the growth in the experiment on SK-MEL-2 melanoma was 113%; in the experiment on EKVX NSCLC, 98.1%; in the experiment with SN12C renal, 97.6%; with UO-31 renal, 82.6%; in the experiment on TK-10 renal it was 117%; in the experiment on ACHN renal it was 98.6%. In addition, the growth was 97.6% in the experiment on CAKI-1 renal, 85.8% in the experiment on A498 renal, 117% in the experiment with CCRF-CEM leukemia and 95.9% in the experiment with MOLT-4 leukemia.
On to `O=[N+]([O-])c1cccc(N=NNc2cccc([N+](=O)[O-])c2)c1`, for which the growth was 104% in the experiment on SK-MEL-2 melanoma; 84.6% with EKVX NSCLC; 89.5% in the experiment on SN12C renal; 80% in the experiment on UO-31 renal; 69.7% in the experiment with TK-10 renal; 95.7% in the experiment on ACHN renal. Also, the growth in the experiment on CAKI-1 renal is 87.5%; in the experiment on A498 renal, -2.16% (active); in the experiment with CCRF-CEM leukemia, 84.3%; with MOLT-4 leukemia it was 82.7%.
As to `CCn1cc(-c2cc(-c3ccc(Cl)cc3)nc(N)n2)c(-c2ccc(Br)cc2)n1`, the growth in the experiment on SK-MEL-2 melanoma is 62.7%; in the experiment with EKVX NSCLC it was 78.1%; in the experiment on SN12C renal, 84.5%; in the experiment with UO-31 renal, 67.7%; with TK-10 renal, 80.2%; in the experiment on ACHN renal, 46.9%. The growth is 51.8% in the experiment on CAKI-1 renal, 92% with A498 renal, 82.9% with CCRF-CEM leukemia and 83.4% with MOLT-4 leukemia.
Turning to `Cc1cccc(C[C@H](NC(=O)Nc2ccc(Cl)cc2F)C(=O)N[C@@H]2C(=O)N3C[C@H](OC(=O)CCN(C)C)C[C@H]3C(=O)N3CCCC[C@H]3C(=O)N[C@@H](C)C(=O)N3C[C@H](C)C[C@H]3C(=O)O[C@H]2C)c1`, the growth in the experiment with SK-MEL-2 melanoma was 24.4%; in the experiment with EKVX NSCLC it was 47.3%; in the experiment with SN12C renal, 12.5%; in the experiment on UO-31 renal it was 31.1%; with TK-10 renal, 47.8%; in the experiment on ACHN renal it was 27.5%. Moreover, the growth with CAKI-1 renal is 15.5%; with A498 renal it was -11.1% (active); with CCRF-CEM leukemia, 42.4%; in the experiment with MOLT-4 leukemia it was 27.8%.
On to `Cc1cc2c(C(C)C)c(O)c(O)c(C=NCc3ccoc3)c2c(O)c1-c1c(C)cc2c(C(C)C)c(O)c(O)c(C=NCc3ccco3)c2c1O`, for which the growth is 45.4% with SK-MEL-2 melanoma; 23.6% with EKVX NSCLC; 40.5% with SN12C renal; 36.2% in the experiment with UO-31 renal; 45.8% in the experiment with TK-10 renal; 25.3% in the experiment with ACHN renal. The growth in the experiment on CAKI-1 renal is 54%; with A498 renal, 80.1%; in the experiment on CCRF-CEM leukemia, 21%; in the experiment with MOLT-4 leukemia it was 14.5%.
As to `C=C(C)[C@@H]1CC[C@]2(COCCC#N)CC[C@]3(C)[C@H](CC[C@@H]4[C@@](C)(CCCNCCC#N)[C@H](C(=C)C)CC[C@]43C)[C@@H]12`, the growth in the experiment on SK-MEL-2 melanoma is 10% [100 µM]; in the experiment with EKVX NSCLC it was 92.9% [100 µM]; in the experiment on SN12C renal, 27.9% [100 µM]; in the experiment with UO-31 renal, 15.3% [100 µM]; in the experiment on TK-10 renal, 49.7% [100 µM]; in the experiment with ACHN renal it was 11.4% [100 µM]. Also, the growth was 27% [100 µM] with CAKI-1 renal, 90.5% [100 µM] in the experiment with A498 renal, 1.32% [100 µM] (active) in the experiment on CCRF-CEM leukemia and 2.22% [100 µM] (active) in the experiment on MOLT-4 leukemia.
As to `COc1cccc(-c2[nH]c(=S)ncc2C(=O)c2ccccc2)c1`, the growth in the experiment on SK-MEL-2 melanoma is 99.9%; with EKVX NSCLC, 86.9%; in the experiment on SN12C renal, 94.4%; with UO-31 renal, 75.9%; in the experiment with TK-10 renal it was 100%; in the experiment with ACHN renal, 91.1%. Also, the growth in the experiment on CAKI-1 renal is 58.9%; in the experiment on A498 renal, 75%; in the experiment with CCRF-CEM leukemia it was 93.7%; in the experiment with MOLT-4 leukemia it was 76.8%.
For `C#C[C@]1(O)CC[C@H]2[C@@H]3CC=C4c5nc(Nc6ncccn6)sc5CC[C@]4(C)[C@H]3CC[C@@]21C`, the growth is 18% with SK-MEL-2 melanoma; 43.6% in the experiment on EKVX NSCLC; 82.8% in the experiment with SN12C renal; 83.4% with UO-31 renal; 77.3% with TK-10 renal; 60.7% in the experiment on ACHN renal. In addition, the growth was 58.6% in the experiment with CAKI-1 renal, 34.4% with A498 renal, 48.6% with CCRF-CEM leukemia and 2.75% (active) with MOLT-4 leukemia.
In the case of `CCCCCCCCN(CCCCCCCC)CC(O)c1ccc(Cl)c(C)c1Cl` (stereo not given), the growth was 123% with SK-MEL-2 melanoma; 99.4% in the experiment with EKVX NSCLC; 84% in the experiment with SN12C renal; 45.1% in the experiment with UO-31 renal; 94.6% in the experiment on TK-10 renal; 74.7% with ACHN renal. Further, the growth in the experiment on CAKI-1 renal was 72.5%; in the experiment on A498 renal, 70.7%; with CCRF-CEM leukemia, 78%; with MOLT-4 leukemia, 91.4%.
